Compounds without any hit were thinned out: in the full panel of roughly 79,000, 15% have a hit. A number with no mark means an inactive call. Calls of active or inactive are those of the source. Cut-off read from the data, not from the text of the source: active = growth inhibition above about 70%; inactive = the rest.
Columns and labels:
[1] = NCI Yeast Anticancer Drug Screen. Data for the rad52 strain (AID 147);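 note: 0% = growth of vehicle-treated control cultures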; conditions: S. cerevisiae rad52 mutant growth inhibition, stronger effect = higher value
Summary of the method: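 Here a repair-compromised yeast strain receives each compound; its growth is then quantified and normalised to vehicle-only controls.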

[2] = NCI Yeast Anticancer Drug Screen. Data for the wt1 strain (AID 149);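 note: 0% = growth of vehicle-treated wt1 cultures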; conditions: S. cerevisiae wt1 strain (SPY 50644) growth inhibition, stronger effect = higher value
Summary of the method: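 Growth inhibition read against vehicle controls after compound exposure of the wt1 yeast strain.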

[3] = NCI Yeast Anticancer Drug Screen. Data for the rad50EPP+ strain (AID 151);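 note: 0% = growth of vehicle-treated control cultures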; conditions: S. cerevisiae rad50 mutant strain, stronger effect = higher value
Summary of the method: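 Read-out is yeast growth inhibition relative to vehicle; cells used were the rad50EPP+ strain.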

[4] = NCI Yeast Anticancer Drug Screen. Data for the mgt1 strain (AID 153); conditions: S. cerevisiae mgt1 mutant growth inhibition, stronger effect = higher value
Summary of the method: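 Measured: inhibition of mgt1 yeast growth by compound, normalized to vehicle-treated cultures.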

[5] = NCI Yeast Anticancer Drug Screen. Data for the rad50 strain (AID 155);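 note: 0% = growth of vehicle-only cultures of the same strain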; conditions: S. cerevisiae rad50 strain growth inhibition, stronger effect = higher value
Summary of the method: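 Readout: growth inhibition relative to vehicle-treated cultures. Compound exposure was carried out in a genetically defined yeast strain deficient in DNA damage repair.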

[6] = NCI Yeast Anticancer Drug Screen. Data for the mec2-1 strain (AID 157); conditions: S. cerevisiae mec2-1 strain, stronger effect = higher value
Summary of the method: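 Using mec2-1 yeast: add compound, measure growth, express inhibition versus vehicle-treated cultures.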

[7] = NCI Yeast Anticancer Drug Screen. Data for the rad14 strain (AID 159);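 note: 0% = growth of vehicle-treated control cultures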; conditions: S. cerevisiae rad14 strain growth inhibition, stronger effect = higher value
Summary of the method: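 Growth inhibition vs vehicle controls; genetically altered yeast strain (DNA damage repair defect) treated with test compounds.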

[8] = NCI Yeast Anticancer Drug Screen. Data for the sgs1 mgt1 strain (AID 161);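 note: 0% = growth of cultures given vehicle only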; conditions: S. cerevisiae sgs1 mgt1 strain, stronger effect = higher value
Summary of the method: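 Yeast cells carrying a defined DNA-repair defect were exposed to test compounds. Growth inhibition was measured relative to vehicle-treated controls.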

[9] = NCI Yeast Anticancer Drug Screen. Data for the CLN2oe strain (AID 163);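 note: 0% = growth of vehicle-only control cultures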; conditions: S. cerevisiae CLN2oe strain, stronger effect = higher value
Summary of the method: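 Whole-cell yeast growth assay. A strain engineered for altered cell-cycle control received compound, and inhibition relative to vehicle-treated cultures was recorded.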

[10] = NCI Yeast Anticancer Drug Screen. Data for the cln2 rad14 strain (AID 165);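 note: 0% = growth equal to vehicle treated cultures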; conditions: S. cerevisiae cln2 rad14 strain, stronger effect = higher value
Summary of the method: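 Yeast strain cln2 rad14, bearing defects in cell cycle control and DNA repair, serves as the test system; values reflect growth inhibition compared with vehicle.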

[11] = NCI Yeast Anticancer Drug Screen. Data for the bub3 strain (AID 167); conditions: S. cerevisiae bub3 mutant strain, stronger effect = higher value
Summary of the method: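 Readout: yeast growth inhibition, expressed relative to vehicle-only wells. The test organism is a mutant strain from a panel with lesions in DNA repair or checkpoint genes.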

[12] = NCI Yeast Anticancer Drug Screen. Data for the wt2 strain (AID 169);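 note: 0% = growth of vehicle-treated yeast cultures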; conditions: S. cerevisiae wt2 strain growth inhibition, stronger effect = higher value
Summary of the method: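 Treated yeast vs. vehicle-treated yeast: growth inhibition determined.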

[13] = NCI Yeast Anticancer Drug Screen. Data for the mlh1 strain (AID 171);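 note: 0% = growth of vehicle-treated control cultures of the same strain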; conditions: S. cerevisiae mlh1 strain growth inhibition, stronger effect = higher value
Summary of the method: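 A yeast strain with a defined genetic lesion serves as the test organism. Cultures receive compound or vehicle, and growth is measured.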

[14] = NCI Yeast Anticancer Drug Screen. Data for the sgs1 strain (AID 173);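 note: 0% = growth of vehicle-only control cultures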; conditions: S. cerevisiae sgs1 mutant, stronger effect = higher value
Summary of the method: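 A genetically defined yeast mutant is incubated with the test compound, and its growth is compared to that of the same strain given vehicle.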

[15] = NCI Yeast Anticancer Drug Screen. Data for the mlh1 rad18 strain (AID 175); conditions: S. cerevisiae mlh1 rad18 strain growth inhibition, stronger effect = higher value
Summary of the method: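 Steps: expose repair-defective yeast to compound; measure growth; express inhibition against vehicle-treated controls.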

[16] = NCI Yeast Anticancer Drug Screen. Data for the rad18 strain (AID 177); conditions: S. cerevisiae rad18 mutant growth inhibition, stronger effect = higher value
Summary of the method: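 Measured value is growth inhibition of a yeast strain bearing a DNA repair alteration, referenced to vehicle-treated cells.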

[17] = at 5.0 µM (retest, dose inferred, filed as 0.5)
[18] = at 50.0 µM (retest, dose inferred, filed as 5.0)

**Q.** What does the source list for `CC(C)Cc1ncc(CCCN=C(N)N)[nH]c1=O`?
**A.** growth inhibition ([1]; at 1.2 µM): -7%; growth inhibition ([1]; at 3.7 µM): -10%; growth inhibition ([1]; at 11.0 µM): -5%; growth inhibition ([1]; at 33.0 µM): -1%; growth inhibition ([1]; at 100.0 µM): -5%; growth inhibition ([2]; at 1.2 µM): 0%; growth inhibition ([2]; at 3.7 µM): 1%; growth inhibition ([2]; at 11.0 µM): 4%; growth inhibition ([2]; at 33.0 µM): 3%; growth inhibition ([2]; at 100.0 µM): 6%; growth inhibition ([3]; at 1.2 µM): -2%; growth inhibition ([3]; at 3.7 µM): -13%; growth inhibition ([3]; at 11.0 µM): 0%; growth inhibition ([3]; at 33.0 µM): 9%; growth inhibition ([3]; at 100.0 µM): 9%; growth inhibition ([4]; at 1.2 µM): -2%; growth inhibition ([4]; at 3.7 µM): -5%; growth inhibition ([4]; at 11.0 µM): -3%; growth inhibition ([4]; at 33.0 µM): -6%; growth inhibition ([4]; at 100.0 µM): -6%; growth inhibition ([5]; at 1.2 µM): -14%; growth inhibition ([5]; at 3.7 µM): -19%; growth inhibition [5, 17]: -5%; growth inhibition ([5]; at 11.0 µM): -21%; growth inhibition ([5]; at 33.0 µM): -20%; growth inhibition [5, 18]: 4%; growth inhibition ([5]; at 50.0 µM): 82.8% (active); growth inhibition ([5]; at 100.0 µM): 2%; growth inhibition ([6]; at 1.2 µM): -4%; growth inhibition ([6]; at 3.7 µM): -2%; growth inhibition [6, 17]: 3%; growth inhibition ([6]; at 11.0 µM): -3%; growth inhibition ([6]; at 33.0 µM): -5%; growth inhibition [6, 18]: 49%; growth inhibition ([6]; at 50.0 µM): 77.8% (active); growth inhibition ([6]; at 100.0 µM): -3%; growth inhibition ([7]; at 1.2 µM): 0%; growth inhibition ([7]; at 3.7 µM): 1%; growth inhibition ([7]; at 11.0 µM): 15%; growth inhibition ([7]; at 33.0 µM): 11%; growth inhibition ([7]; at 100.0 µM): -2%; growth inhibition [8, 17]: 1%; growth inhibition [8, 18]: 38%; growth inhibition ([8]; at 50.0 µM): 84.2% (active); growth inhibition ([9]; at 1.2 µM): -4%; growth inhibition ([9]; at 3.7 µM): -5%; growth inhibition ([9]; at 11.0 µM): -13%; growth inhibition ([9]; at 33.0 µM): -11%; growth inhibition ([9]; at 100.0 µM): -7%; growth inhibition [10, 17]: -7%; growth inhibition [10, 18]: 38%; growth inhibition ([10]; at 50.0 µM): 74.5% (active); growth inhibition ([11]; at 1.2 µM): -9%; growth inhibition ([11]; at 3.7 µM): -6%; growth inhibition [11, 17]: -6%; growth inhibition ([11]; at 11.0 µM): -10%; growth inhibition ([11]; at 33.0 µM): -14%; growth inhibition [11, 18]: 91% (active); growth inhibition ([11]; at 50.0 µM): 81.8% (active); growth inhibition ([11]; at 100.0 µM): -14%; growth inhibition ([12]; at 1.2 µM): 6%; growth inhibition ([12]; at 3.7 µM): 12%; growth inhibition ([12]; at 11.0 µM): 15%; growth inhibition ([12]; at 33.0 µM): 17%; growth inhibition ([12]; at 100.0 µM): 14%; growth inhibition ([13]; at 1.2 µM): -11%; growth inhibition ([13]; at 3.7 µM): -6%; growth inhibition ([13]; at 11.0 µM): -6%; growth inhibition ([13]; at 33.0 µM): -4%; growth inhibition ([13]; at 100.0 µM): -1%; growth inhibition ([14]; at 1.2 µM): -13%; growth inhibition ([14]; at 3.7 µM): -12%; growth inhibition ([14]; at 11.0 µM): -6%; growth inhibition ([14]; at 33.0 µM): -3%; growth inhibition ([14]; at 100.0 µM): -8%; growth inhibition [15, 17]: 2%; growth inhibition [15, 18]: 55%; growth inhibition ([15]; at 50.0 µM): 33.4%; growth inhibition ([16]; at 1.2 µM): -7%; growth inhibition ([16]; at 3.7 µM): -2%; growth inhibition ([16]; at 11.0 µM): -5%; growth inhibition ([16]; at 33.0 µM): -8%; growth inhibition ([16]; at 100.0 µM): -6%

Reference: PubChem BioAssay (NCI)
